RORgamma inh = qHTS for inhibitors of ROR gamma transcriptional activity. Nuclear receptor ROR-gamma (Mus musculus), P51450. 310,000 tested, 5.4% active. Potency, µM (series often up to 53.6 µM), without a hit: top-dose activity change, negative = inhibition, usual class: inhibitors. AID 2551, 2010. Drosophila S2 Gal4-RORgamma UAS-luciferase reporter, 20 h; further: potency means the concentration at half of the fitted maximal effect; on the % scale 0 is the no-effect control and ±100 the full control effect; nearly all actives have a fitted effect of over 60% in size
Target sequence (P51450 whole entry, looked up, the tested form may be a part): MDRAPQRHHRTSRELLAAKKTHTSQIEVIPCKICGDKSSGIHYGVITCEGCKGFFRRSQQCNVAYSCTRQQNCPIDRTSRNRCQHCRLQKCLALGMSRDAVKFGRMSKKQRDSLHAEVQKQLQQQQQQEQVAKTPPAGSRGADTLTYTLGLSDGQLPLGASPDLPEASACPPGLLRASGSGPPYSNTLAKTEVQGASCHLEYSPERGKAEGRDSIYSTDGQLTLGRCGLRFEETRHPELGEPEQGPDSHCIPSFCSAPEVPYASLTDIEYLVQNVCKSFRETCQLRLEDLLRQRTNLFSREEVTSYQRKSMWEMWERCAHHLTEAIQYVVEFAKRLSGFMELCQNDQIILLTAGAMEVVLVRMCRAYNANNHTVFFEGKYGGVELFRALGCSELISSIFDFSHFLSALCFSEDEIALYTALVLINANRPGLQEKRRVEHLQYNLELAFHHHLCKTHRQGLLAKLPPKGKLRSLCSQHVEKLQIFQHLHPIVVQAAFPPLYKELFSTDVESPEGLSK
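Read-out: Photinus luciferase luminescence; inhibitors lower reporter signal. Insect Schneider cells with Gal4-ROR gamma fusion under metallothionein promoter, UAS reporter; 700 uM final copper sulfate induction, 20 hr, ambient temperature.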
a7 integrin act = qHTS for Activators of Integrin-Mediated Alleviation for Muscular Dystrophy | alpha7betagal myoblasts, beta-gal FDG fluorescence, 48 h | Potency, µM (titrated, usually from 38.3 µM), without a hit: top-dose activation, most hits filed as activators | 350,000 tested, 0.064% active;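 further: potency means the concentration at half of the fitted maximal effect; 100% = response of the positive control SU9516; nearly all actives have a fitted effect of over 60% in size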
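Alpha7betagal+/- myoblasts (passage 13) were plated 16-24 hr, then exposed to compounds (1:260 dilution of DMSO stock) for 48 hours at 37C. After MPER lysis, β-galactosidase reporter activity was read as FDG fluorescence (ex 480/em 540) after 30 minutes.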
Giardia killer = Small Molecules that selectively kill Giardia lamblia: qHTS; activity change, % at 7.66 µM, hits read low; Giardia lamblia trophozoite viability; AID 540267, 2011; 340,000 tested, 0.15% active; in the data active means activity change below about -80%; inconclusive means between about -30% and that limit;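 further: parasites exposed to compound for two days anaerobically before the ATP read; on the % scale 0 is the no-effect control and ±100 the full control effect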
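Each well holds 100 Giardia trophozoites and compound. After two days (48 hrs) at 37 deg C in anaerobic conditions, ATP is quantified by luminescence.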
ERG-DNA inh = qHTS for Small Molecule Inhibitors of the ERG Ets/DNA interaction; Transcriptional regulator ERG (Homo sapiens), P11308; fluorescence polarization, His-ERG Ets domain / labelled DNA; Potency, µM (series often up to 76.9 µM), without a hit: at the top dose FP activity, negative = inhibition, most hits filed as inhibitors; 370,000 tested, 0.028% active; AID 624246, 2012; active means well fitted inhibition curve with a large enough effect in the polarisation, with a control signal flat; inconclusive means small, poorly fitted or top-dose-only effect, or effect the other way, or a change in a side signal; inactive means no such curve, though single readings can be large or run the other way; the % refers to the polarisation;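 further: polarization taken with two DNA probes labelled with fluorescein and Texas red; potency means the concentration at half of the fitted maximal effect; % of control where 0% means no effect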
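His-tagged ERG Ets domain (1 uM in the protein solution; 300mM KCl, 50mM Tris-HCl, 1mM EDTA, 1mM DTT, pH 7.5) received compound, then a probe mix of 5 nM fluorescein-DNA and 100nM Texas-615-DNA. Fluorescence polarization was read for both dyes.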
Gal4-VP16 FLuc = VP16 counterscreen qHTS for inhibitors of ROR gamma transcriptional activity. Drosophila S2 Gal4-VP16 UAS-luciferase, luminescence, 20 h. Potency, µM (titrated, usually from 53.6 µM), inactives show top-dose activity, negative = inhibition, usual class: inhibitors. 310,000 tested, 3.5% active;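 further: Gal4-VP16 expression switched on by copper sulfate through the metallothionein promoter; potency means the concentration at half of the fitted maximal effect; on the % scale 0 is the no-effect control and ±100 the full control effect; nearly all actives have a fitted effect of over 50% in size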
* marks the source's active call; other numbers are inactive results; [ ] = remark or other dose. The sample as a whole holds a higher share of hits than the screen did. Unless noted, the call rests on the fitted dose curve; in most records, active means well fitted curve in the direction sought with a large enough effect; inconclusive means small, poorly fitted or top-dose-only effect, or another doubt; inactive means no such curve, though single readings can be large; an effect the other way counts as inactive or inconclusive.

Screening COc1cc(OC)cc(C(=O)NCCCNC(=O)c2cccnc2)c1 returned RORgamma inh -26%, a7 integrin act 19%, Giardia killer -1, ERG-DNA inh -7% and Gal4-VP16 FLuc -1%.
For O=C(CCCCCn1c(=O)[nH]c2ccccc2c1=O)N1CCN(c2cccc(C(F)(F)F)c2)CC1 the results were ERG-DNA inh -6%.
Screening COc1cccc(CNC(=S)NC2CCCC2)c1 returned RORgamma inh 10µM*, a7 integrin act -27%, Giardia killer 2, ERG-DNA inh 1% and Gal4-VP16 FLuc 10µM*.
Screening COc1ccc(C2CC(O)(c3ccccc3)Oc3c(C)ccc(C)c32)cc1 (stereo not drawn) returned RORgamma inh inconclusive, a7 integrin act -9%, Giardia killer 14, ERG-DNA inh -2% and Gal4-VP16 FLuc 13µM*.
Screening CCOC(=O)c1noc2nc(C)n(CC(=O)Nc3ccc(Br)cc3C)c(=O)c12 returned ERG-DNA inh 0%.
Screening CCCCNC(=S)NNC(=O)c1c(Cl)c(C)nn1C returned RORgamma inh 1.4µM*, a7 integrin act -12%, Giardia killer 1, ERG-DNA inh 8% and Gal4-VP16 FLuc -30%.
Screening CC(C)c1nnc(NC(=O)CC(=O)Nc2ccccc2C(=O)O)s1 returned RORgamma inh 11µM*, a7 integrin act 12%, Giardia killer -4, ERG-DNA inh -4% and Gal4-VP16 FLuc inconclusive.
`NC(Cc1cnc[nH]1)C(=O)Nc1ccc2ccccc2c1` (stereo not drawn) gave RORgamma inh 2% and Gal4-VP16 FLuc -14%.
C=C1C(CCl)(CCl)C2(Cl)C(Cl)C(Cl)C1(Cl)C2(Cl)Cl (stereo not drawn) was read as RORgamma inh -3% and Gal4-VP16 FLuc -29%.
For Cc1cccc(NC(=O)c2ccc([N+](=O)[O-])s2)n1 the results were RORgamma inh 6%, a7 integrin act -66%, Giardia killer -89*, ERG-DNA inh 3% and Gal4-VP16 FLuc inconclusive.
Screening CC(=O)c1c(C)[nH]c(C2=NNC(=NCc3ccccc3)SC2)c1C returned RORgamma inh 13%, a7 integrin act inconclusive, Giardia killer -5, ERG-DNA inh 8% and Gal4-VP16 FLuc -12%[10 µM].
Screening CCOC(=O)c1cnc2ccc(OCC)cc2c1NCc1ccccc1OC returned RORgamma inh 13µM*, a7 integrin act -55%, Giardia killer -15, ERG-DNA inh 25% and Gal4-VP16 FLuc inconclusive.
COc1cccc(-c2nnc(NC(=O)c3cccc(F)c3)o2)c1 was read as RORgamma inh 0.32µM*, a7 integrin act -13%, Giardia killer -1, ERG-DNA inh -11% and Gal4-VP16 FLuc 0.79µM*.
Screening Cc1ccc(NC2=CC(=O)CC(C)(C)C2)cc1Cl returned RORgamma inh 7%, a7 integrin act 15%, Giardia killer 13, ERG-DNA inh -7% and Gal4-VP16 FLuc -10%.
Screening CCN(CC)S(=O)(=O)c1ccc(C(=O)NNc2nc(-c3ccccc3)c3cc(Br)ccc3n2)cc1 returned RORgamma inh 20µM*, a7 integrin act 10%, Giardia killer 4, ERG-DNA inh -5% and Gal4-VP16 FLuc inconclusive.
CC(Oc1ccccc1F)C(=O)NNC(=O)c1cccc(S(=O)(=O)N2CCN(C)CC2)c1 (stereo not drawn) was read as a7 integrin act -18%, Giardia killer -6 and ERG-DNA inh -9%.
For CC(=O)c1cccc(NC(=S)N2CCc3ccccc32)c1 the results were RORgamma inh inconclusive, a7 integrin act 9%, Giardia killer -9, ERG-DNA inh 15% and Gal4-VP16 FLuc inconclusive.
`Nc1ccccc1C(=O)NCCCN1CCN(c2cccc(Cl)c2)CC1` gave a7 integrin act -10%, Giardia killer 3 and ERG-DNA inh 12%.
`O=C(N/N=C/c1cc(Br)cs1)c1c[nH]c2ccccc12` gave RORgamma inh 4%, a7 integrin act -3%, Giardia killer -20, ERG-DNA inh 5% and Gal4-VP16 FLuc inconclusive.
CCSCc1nnc(SCC(=O)Nc2nccs2)n1CC was read as RORgamma inh -27%, a7 integrin act -13%, Giardia killer 12, ERG-DNA inh 6% and Gal4-VP16 FLuc 1%.
`COc1ccccc1-n1cc(-c2ccc(C)cc2)[nH]c1=S` gave RORgamma inh 2.8µM*, a7 integrin act -14%, Giardia killer 0, ERG-DNA inh -15% and Gal4-VP16 FLuc 7.1µM*.
Cc1ccc(NC(=O)c2cc(N3C(=O)CCC3=O)ccc2N2CCOCC2)cc1 was read as RORgamma inh 25%, a7 integrin act -398%, Giardia killer 0, ERG-DNA inh -18% and Gal4-VP16 FLuc -3%.
Screening COc1cccc(OCC(=O)NNC(=S)Nc2ccc(Cl)cc2Cl)c1 returned RORgamma inh 16µM*, a7 integrin act -25%, Giardia killer -11, ERG-DNA inh 0% and Gal4-VP16 FLuc -8%.
CO[C@H]1COC(=O)[C@@H](C)COC(=O)[C@H](C)NC(=O)C/C=C\[C@H]1C was read as RORgamma inh -18%[10 µM] and Gal4-VP16 FLuc -8%[10 µM].
Cc1ccc(-c2cc(C(=O)NN=C3CCCC3)c3ccccc3n2)cc1 was read as RORgamma inh 13µM*, a7 integrin act 3%, Giardia killer -5, ERG-DNA inh -2% and Gal4-VP16 FLuc inconclusive.
Screening O=C(NC(Cc1nn[nH]n1)C(=O)OCc1ccccc1)OCc1ccccc1 (stereo not drawn) returned a7 integrin act 1%.
Screening OC(c1ccccc1)c1nccc2ccccc12 (stereo not drawn) returned RORgamma inh 13µM*, a7 integrin act -5%, Giardia killer 28, ERG-DNA inh -8% and Gal4-VP16 FLuc -11%.
For CN(C)c1ncc2nc(-c3cccs3)c(=O)n(C3CC3)c2n1 the results were RORgamma inh 2% and Gal4-VP16 FLuc 14%.
CNC(=S)Nc1ccc(C23CC4CC(CC(C4)C2)C3)cc1 was read as RORgamma inh 1.6µM*, a7 integrin act 14%, Giardia killer 1, ERG-DNA inh 3% and Gal4-VP16 FLuc 1.3µM*.
Screening CC(/C=N/n1c(-c2ccco2)n[nH]c1=S)=C\c1ccccc1 returned RORgamma inh inconclusive, a7 integrin act 8%, Giardia killer -7, ERG-DNA inh -1% and Gal4-VP16 FLuc -70%.
For CC(=O)Nc1nonc1-c1nc2ccccc2n1CCC(C)C the results were RORgamma inh 13µM*, a7 integrin act 11µM*, Giardia killer 4, ERG-DNA inh -1% and Gal4-VP16 FLuc -18%.
`S=C(NCc1ccc(Cl)cc1)NCc1ccco1` gave RORgamma inh 7.1µM*, a7 integrin act -17%, Giardia killer 4, ERG-DNA inh 2% and Gal4-VP16 FLuc 10µM*.
For Cc1cc(/C=N/O)c(C)n1-c1ccc(Br)cc1 the results were RORgamma inh inconclusive, a7 integrin act 15%, Giardia killer inconclusive, ERG-DNA inh -1% and Gal4-VP16 FLuc -9%.
